# From PMC5540273 (PLoS ONE, 2017)
# Like-named read-outs stand apart in the source and are kept apart here.
# How the values were obtained:
# [1] = tested on: FYN; details: concentration: 1 μM,replicates: in singlicate; n = 1
# [2] = tested on: GAK; details: concentration: 1 μM,replicates: in singlicate; n = 1
# [3] = tested on: T1, GCN2(Kin.Dom.2,S808G); details: concentration: 1 μM,replicates: in singlicate; n = 1
# T1 construct: gene EIF2AK4
# [4] = tested on: GRK1; details: concentration: 1 μM,replicates: in singlicate; n = 1
# [5] = tested on: T2, GRK2; details: concentration: 1 μM,replicates: in singlicate; n = 1
# T2 construct: gene ADRBK1
# [6] = tested on: T3, GRK3; details: concentration: 1 μM,replicates: in singlicate; n = 1
# T3 construct: gene ADRBK2
# [7] = tested on: GRK4; details: concentration: 1 μM,replicates: in singlicate; n = 1
# [8] = tested on: GRK7; details: concentration: 1 μM,replicates: in singlicate; n = 1
# [9] = tested on: GSK3A; details: concentration: 1 μM,replicates: in singlicate; n = 1
# [10] = tested on: GSK3B; details: n = 1
# [11] = tested on: T4, HASPIN; details: concentration: 1 μM,replicates: in singlicate; n = 1
# T4 construct: gene GSG2
# [12] = tested on: HCK; details: concentration: 1 μM,replicates: in singlicate; n = 1
# [13] = tested on: HIPK1; details: concentration: 1 μM,replicates: in singlicate; n = 1
# [14] = tested on: HIPK2; details: concentration: 1 μM,replicates: in singlicate; n = 1
# [15] = tested on: HIPK3; details: concentration: 1 μM,replicates: in singlicate; n = 1
# [16] = tested on: HIPK4; details: concentration: 1 μM,replicates: in singlicate; n = 1
# [17] = tested on: HPK1; details: concentration: 1 μM,replicates: in singlicate; n = 1
# [18] = tested on: HUNK; details: concentration: 1 μM,replicates: in singlicate; n = 1
# [19] = tested on: ICK; details: concentration: 1 μM,replicates: in singlicate; n = 1
# [20] = tested on: IGF1R; details: concentration: 1 μM,replicates: in singlicate; n = 1
# [21] = concentration: 1 μM,replicates: in singlicate
# 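Further: KINOMEscan kinase panel screen.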
smiles,measurement,setting,value
OCCn1cc(-c2cnc3nnn(Cc4ccc5ncccc5c4)c3n2)cn1,%Inh,[1],0%
same,%Inh,[2],6%
same,%Inh,[3],0%
same,%Inh,[4],3%
same,%Inh,[5],0%
same,%Inh,[6],1%
same,%Inh,[7],0%
same,%Inh,[8],0%
same,%Inh,[9],0%
same,%Inh,[10]; [21],0%
same,%Inh,[11],0%
same,%Inh,[12],25%
same,%Inh,[13],6%
same,%Inh,[14],0%
same,%Inh,[15],0%
same,%Inh,[16],3%
same,%Inh,[17],0%
same,%Inh,[18],0%
same,%Inh,[19],0%
same,%Inh,[20],0%
C[C@@H]1CCN(C(=O)N2CCCC2)C[C@@H]1N(C)c1ncnc2[nH]ccc12,%Inh,[1],59%
same,%Inh,[2],0%
same,%Inh,[3],1%
same,%Inh,[4],17%
same,%Inh,[5],25%
same,%Inh,[6],36%
same,%Inh,[7],17%
same,%Inh,[8],8%
same,%Inh,[9],2%
same,%Inh,[10]; [21],26%
same,%Inh,[11],30%
same,%Inh,[12],0%
same,%Inh,[13],25%
same,%Inh,[14],0%
same,%Inh,[15],22%
same,%Inh,[16],2%
same,%Inh,[17],0%
same,%Inh,[18],0%
same,%Inh,[19],13%
same,%Inh,[20],0%
COC(=O)c1cccc(NC(=O)NC2CCN(c3ccnc(Nc4cc(OC)c(OC)c(OC)c4)n3)C2)c1 (stereo not shown) [GSK1379767],%Inh,[1],9%
same,%Inh,[2],27%
same,%Inh,[3],0%
same,%Inh,[4],13%
same,%Inh,[5],0%
same,%Inh,[6],49%
same,%Inh,[7],0%
same,%Inh,[8],0%
same,%Inh,[9],2%
same,%Inh,[10]; [21],0%
same,%Inh,[11],15%
same,%Inh,[12],5%
same,%Inh,[13],0%
same,%Inh,[14],0%
same,%Inh,[15],6%
same,%Inh,[16],0%
same,%Inh,[17],72%
same,%Inh,[18],0%
same,%Inh,[19],0%
same,%Inh,[20],3%
COc1cccc(C2=C(Nc3cccc(Cl)c3)C(=O)NC2=O)c1 [SB-341556],%Inh,[1],25%
same,%Inh,[2],12%
same,%Inh,[3],0%
same,%Inh,[4],27%
same,%Inh,[5],0%
same,%Inh,[6],22%
same,%Inh,[7],27%
same,%Inh,[8],0%
same,%Inh,[9],70%
same,%Inh,[10]; 1 µM,35%
same,%Inh,[11],0%
same,%Inh,[12],0%
same,%Inh,[13],19%
same,%Inh,[14],0%
same,%Inh,[15],33%
same,%Inh,[16],0%
same,%Inh,[17],47%
same,%Inh,[18],0%
same,%Inh,[19],33%
same,%Inh,[20],7%
CC(C)c1nc(-c2cccc(NS(=O)(=O)c3ccccc3)c2)c(-c2ccnc(Nc3ccc4c(c3)CN(C)CC4)n2)s1 [GSK1649598],%Inh,[1],98.7%
same,%Inh,[2],87%
same,%Inh,[3],100%
same,%Inh,[4],0%
same,%Inh,[5],0%
same,%Inh,[6],0%
same,%Inh,[7],0%
same,%Inh,[8],0%
same,%Inh,[9],61%
same,%Inh,[10]; [21],24%
same,%Inh,[11],0%
same,%Inh,[12],99.7%
same,%Inh,[13],75%
same,%Inh,[14],58%
same,%Inh,[15],69%
same,%Inh,[16],93.6%
same,%Inh,[17],88%
same,%Inh,[18],3%
same,%Inh,[19],36%
same,%Inh,[20],0%
O=C(Nc1n[nH]c2cc(-c3ccco3)ccc12)C1CC1 [SB-737447],%Inh,[1],0%
same,%Inh,[2],5%
same,%Inh,[3],25%
same,%Inh,[4],23%
same,%Inh,[5],0%
same,%Inh,[6],0%
same,%Inh,[7],68%
same,%Inh,[8],3%
same,%Inh,[9],96.2%
same,%Inh,[10]; [21],66%
same,%Inh,[11],0%
same,%Inh,[12],5%
same,%Inh,[13],39%
same,%Inh,[14],50%
same,%Inh,[15],31%
same,%Inh,[16],6%
same,%Inh,[17],3%
same,%Inh,[18],0%
same,%Inh,[19],66%
same,%Inh,[20],0%
N#Cc1cccc(C(=O)NC2CCN(c3ccnc(Nc4ccc(F)cc4)n3)C2)c1 (stereo not shown) [GSK1379708],%Inh,[1],30%
same,%Inh,[2],0%
same,%Inh,[3],9%
same,%Inh,[4],0%
same,%Inh,[5],0%
same,%Inh,[6],0%
same,%Inh,[7],2%
same,%Inh,[8],0%
same,%Inh,[9],0%
same,%Inh,[10]; [21],0%
same,%Inh,[11],0%
same,%Inh,[12],0%
same,%Inh,[13],0%
same,%Inh,[14],3%
same,%Inh,[15],0%
same,%Inh,[16],0%
same,%Inh,[17],40%
same,%Inh,[18],7%
same,%Inh,[19],0%
same,%Inh,[20],0%
Cn1ccc2ncnc(Oc3ccc(NC(=O)Nc4cnn(C(C)(C)C)c4)c(Cl)c3)c21,%Inh,[1],0%
same,%Inh,[2],0%
same,%Inh,[3],23%
same,%Inh,[4],18%
same,%Inh,[5],2%
same,%Inh,[6],6%
same,%Inh,[7],3%
same,%Inh,[8],0%
same,%Inh,[9],14%
same,%Inh,[10]; [21],0%
same,%Inh,[11],35%
same,%Inh,[12],33%
same,%Inh,[13],26%
same,%Inh,[14],16%
same,%Inh,[15],0%
same,%Inh,[16],1%
same,%Inh,[17],5%
same,%Inh,[18],0%
same,%Inh,[19],0%
same,%Inh,[20],25%
CC(=O)c1c(-c2ccncc2)[nH]c(-c2ccncc2)c1C [GW493036],%Inh,[1],37%
same,%Inh,[2],27%
same,%Inh,[3],0%
same,%Inh,[4],0%
same,%Inh,[5],0%
same,%Inh,[6],66%
same,%Inh,[7],0%
same,%Inh,[8],0%
same,%Inh,[9],81%
same,%Inh,[10]; [21],58%
same,%Inh,[11],85%
same,%Inh,[12],0%
same,%Inh,[13],53%
same,%Inh,[14],0%
same,%Inh,[15],65%
same,%Inh,[16],86%
same,%Inh,[17],11%
same,%Inh,[18],26%
same,%Inh,[19],18%
same,%Inh,[20],0%
CCOC(=O)N1CCC(n2cnc(-c3ccc(F)cc3)c2-c2ccnc(N)n2)CC1 [SB-219952],%Inh,[1],0%
same,%Inh,[2],59%
same,%Inh,[3],44%
same,%Inh,[4],0%
same,%Inh,[5],8%
same,%Inh,[6],0%
same,%Inh,[7],32%
same,%Inh,[8],20%
same,%Inh,[9],0%
same,%Inh,[10]; [21],37%
same,%Inh,[11],0%
same,%Inh,[12],0%
same,%Inh,[13],37%
same,%Inh,[14],17%
same,%Inh,[15],15%
same,%Inh,[16],0%
same,%Inh,[17],5%
same,%Inh,[18],0%
same,%Inh,[19],70%
same,%Inh,[20],0%
O=C(Nc1cccc(Oc2ccc3nccn3n2)c1)Nc1cccc(C(F)(F)F)c1,%Inh,[1],31%
same,%Inh,[2],4%
same,%Inh,[3],27%
same,%Inh,[4],0%
same,%Inh,[5],0%
same,%Inh,[6],0%
same,%Inh,[7],1%
same,%Inh,[8],0%
same,%Inh,[9],0%
same,%Inh,[10]; [21],0%
same,%Inh,[11],0%
same,%Inh,[12],27%
same,%Inh,[13],7%
same,%Inh,[14],33%
same,%Inh,[15],1%
same,%Inh,[16],17%
same,%Inh,[17],0%
same,%Inh,[18],22%
same,%Inh,[19],0%
same,%Inh,[20],3%
